Laboratory results published in PubChem BioAssay (EPA / NIEHS).
Where a structure was tested more than once in an assay, its records may differ in their call. Calls of active or inactive are those of the source. How the source made its calls, unless noted: active means hit-call score of the fitted dose curve at least 0.9, where 1 is the maximum; inactive means score below 0.9.

Experiments:
[1] = read-out: Interleukin-8 (IL8), CXCL8 (gene 3576); experiment: BSK_SAg_IL8: BioMAP Diversity Plus: SAg Assay for Interleukin-8 (IL8) Biomarker Activity (AID 2283094); settings: primary human HUVEC with PBMC; actives raise or lower the signal
In short: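 In this co-culture of human umbilical vein endothelium with peripheral blood mononuclear cells, IL-8 is assayed by ELISA at 24 h. DMSO serves as baseline for bidirectional curve fitting.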

[2] = BSK_SAg_Proliferation: Cell Proliferation Assessment in the BioMAP Diversity Plus: SAg Assay (AID 2283095); settings: primary human HUVEC with PBMC;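 further: relative cell number as total protein by SRB absorbance in sub-confluent culture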
In short: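 Readout is SRB-stained protein (560 nm) in a primary human HUVEC and PBMC co-culture; sub-confluent cultures are read at 96 h. Activity is fitted bidirectionally using DMSO as baseline.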

[3] = BSK_SAg_SRB: Viability Assessment in the BioMAP Diversity Plus: SAg Assay (AID 2283096); settings: primary human HUVEC with PBMC;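 further: cells read one day after compound addition; hits may be either gain or loss of signal compared with DMSO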
In short: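 Human umbilical vein endothelial cells co-cultured with PBMC, read 24 h after compound dosing. Total protein measured by sulforhodamine B staining (0.1% SRB after 10% TCA fixation, absorbance 560 nm); bidirectional fit versus DMSO baseline.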

[4] = BSK_SAg_PBMCCytotoxicity: PBMC Cytotoxicity Assessment in the BioMAP Diversity Plus: SAg Assay (AID 2283093); settings: primary human HUVEC with PBMC;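 further: PBMC viability measured as Alamar Blue reduction fluorescence at 546/580 nm; fitted both ways against DMSO so a hit may be loss or gain of signal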;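 on AC50: PBMC superantigen activated with SEB plus TSST-1 one hour after compound addition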
In short: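 HUVEC/PBMC co-culture; PBMC exposed to chemical 1 h before SEB and TSST-1 activation (20 ng/mL each), incubated 90 h, then Alamar Blue 6 h, fluorescence 546/580 nm. Bidirectional fit versus DMSO baseline.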

[5] = target: human CYP2D6, CYP2D6 (gene 1565) (UniProt P10635); experiment: NVS_ADME_hCYP2D6: NovaScreen (NVS) CYP450-related Enzyme Activity (ADME) Assay for human CYP2D6 (AID 2283107; active means hit-call score of the fitted dose curve at least 0.9, where 1 is the maximum)
In short: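 Fluorescence intensity read 1 h post-dosing; insect-cell-expressed recombinant protein with fluorogenic substrate, no cells. Activity is scored as signal loss relative to acetonitrile baseline, first at a single 10 uM concentration in duplicate, then as concentration series for confirmed actives.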

[6] = target: human CYP1A2, CYP1A2 (gene 1544) (UniProt P05177); experiment: NVS_ADME_hCYP1A2: NovaScreen (NVS) CYP450-related Enzyme Activity (ADME) Assay for human CYP1A2 (AID 2283102; active means hit-call score of the fitted dose curve at least 0.9, where 1 is the maximum;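 further: potency for inhibition since loss of fluorescence marks reduced CYP1A2 activity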)
In short: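 Fluorescence-intensity enzyme activity read-out, taken 0.5 h post-dosing, using insect-cell-derived recombinant CYP1A2 and specific fluorescent substrate. Acetonitrile served as negative control/baseline. Single-concentration duplicate screen at 10 uM, then concentration-response follow-up.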

Chain of human CYP2D6, CYP2D6 (gene 1565) (P10635 whole entry, looked up): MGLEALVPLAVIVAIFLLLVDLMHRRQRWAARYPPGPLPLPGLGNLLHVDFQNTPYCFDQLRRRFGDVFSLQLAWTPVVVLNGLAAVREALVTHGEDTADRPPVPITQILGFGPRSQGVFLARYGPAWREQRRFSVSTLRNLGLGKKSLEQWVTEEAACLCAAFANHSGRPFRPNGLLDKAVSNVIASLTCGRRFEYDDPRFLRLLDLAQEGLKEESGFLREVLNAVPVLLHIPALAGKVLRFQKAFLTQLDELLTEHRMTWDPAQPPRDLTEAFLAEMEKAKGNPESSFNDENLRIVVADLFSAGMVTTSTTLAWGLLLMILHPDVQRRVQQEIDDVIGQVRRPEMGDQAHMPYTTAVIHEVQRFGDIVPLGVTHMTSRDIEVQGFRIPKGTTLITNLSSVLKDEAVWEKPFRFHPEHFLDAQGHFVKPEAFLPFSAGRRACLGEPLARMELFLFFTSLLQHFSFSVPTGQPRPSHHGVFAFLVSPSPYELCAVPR
Chain of human CYP1A2, CYP1A2 (gene 1544) (P05177 whole entry, looked up): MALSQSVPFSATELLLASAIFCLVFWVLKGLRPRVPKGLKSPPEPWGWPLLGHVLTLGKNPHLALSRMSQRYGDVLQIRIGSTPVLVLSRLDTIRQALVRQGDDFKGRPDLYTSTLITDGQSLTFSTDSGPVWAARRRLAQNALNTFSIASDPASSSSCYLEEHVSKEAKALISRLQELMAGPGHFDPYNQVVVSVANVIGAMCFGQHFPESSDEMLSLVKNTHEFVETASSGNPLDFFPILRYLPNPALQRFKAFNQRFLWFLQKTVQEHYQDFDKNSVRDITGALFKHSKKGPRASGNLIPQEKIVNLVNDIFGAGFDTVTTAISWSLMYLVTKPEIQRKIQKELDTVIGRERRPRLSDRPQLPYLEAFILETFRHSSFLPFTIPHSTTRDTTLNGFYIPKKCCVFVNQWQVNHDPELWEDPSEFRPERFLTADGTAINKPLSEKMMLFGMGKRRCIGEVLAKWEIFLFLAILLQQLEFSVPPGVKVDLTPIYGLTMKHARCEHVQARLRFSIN

CCCCOC(=O)COC(=O)c1ccccc1C(=O)OCCCC
outcome [1]: inactive | outcome [2]: inactive | outcome [3]: inactive

NC(=O)CCl
outcome [1]: inactive | outcome [2]: inactive | outcome [3]: inactive

CC(C)N(C(=O)CCl)c1ccccc1
outcome [1]: inactive | AC50 [2]: 3.59 µM (active) | AC50 [3]: 33.8 µM (active)

C=CC(Cl)CCl (centres undefined)
outcome [1]: inactive | outcome [2]: inactive | outcome [3]: inactive

Clc1cccc(Cl)c1
outcome [4]: inactive | outcome [1]: inactive | outcome [2]: inactive | outcome [3]: inactive

O=C(N[C@H]1CN2CCC1CC2)c1ccc2c(c1)OCCO2
outcome [4]: inactive | outcome [1]: inactive | outcome [2]: inactive | outcome [3]: inactive

Oc1c(Br)cc(Br)cc1Br
outcome [4]: inactive | outcome [1]: inactive | AC50 [2]: 20 µM (active) | AC50 [3]: 31.7 µM (active)

Cc1cc(Cl)ccc1N
outcome [4]: inactive | outcome [1]: inactive | outcome [2]: inactive | outcome [3]: inactive

Nc1ccc(N)cc1
outcome [4]: inactive | outcome [1]: inactive | outcome [2]: inactive | outcome [3]: inactive | outcome [5]: inactive

C#CCOC(=O)/C=C(C)/C=C/CC(C)CCCC(C)C (centres undefined)
outcome [4]: inactive | outcome [1]: inactive | outcome [2]: inactive | outcome [3]: inactive

OCCCCO
outcome [1]: inactive | AC50 [2]: 0.61 µM (active) | outcome [2]: inactive | outcome [3]: inactive

CCCCCCCCCCCCN(C)C
outcome [1]: inactive | outcome [2]: inactive | outcome [3]: inactive

Nc1c(Oc2ccccc2)cc(O)c2c1C(=O)c1ccccc1C2=O
outcome [4]: inactive | AC50 [1]: 1.56 µM (active) | outcome [2]: inactive | AC50 [3]: 2.22 µM (active)

CCOP(=O)(OCC)SCCSCC
outcome [4]: inactive | outcome [1]: inactive | outcome [2]: inactive | outcome [3]: inactive

Oc1cc(Cl)c(Cl)cc1Cl
AC50 [1]: 31.1 µM (active) | AC50 [2]: 30.6 µM (active) | AC50 [3]: 27.6 µM (active)

c1ccc(-c2cccc(-c3ccccc3)c2)cc1
AC50 [1]: 20 µM (active) | AC50 [2]: 29.2 µM (active) | AC50 [3]: 27.5 µM (active)

Clc1cccc(Cl)c1Cl
outcome [4]: inactive | outcome [1]: inactive | outcome [2]: inactive | outcome [3]: inactive

O=c1oc2ccccc2c(O)c1C(CC(O)c1ccc(-c2ccc(Br)cc2)cc1)c1ccccc1 (centres undefined)
AC50 [4]: 23.5 µM (active) | outcome [1]: inactive | AC50 [2]: 26.4 µM (active) | AC50 [3]: 19.1 µM (active)

[Cl][Sn]([c]1ccccc1)([c]1ccccc1)[c]1ccccc1
AC50 [4]: 0.125 µM (active) | AC50 [1]: 0.253 µM (active) | AC50 [2]: 0.0609 µM (active) | AC50 [3]: 0.337 µM (active) | AC50 [5]: 0.997 µM (active)

Cc1cc(C)cc(C)c1
outcome [4]: inactive | outcome [1]: inactive | outcome [2]: inactive | outcome [3]: inactive

Cc1ccccc1OP(=O)(Oc1ccccc1C)Oc1ccccc1C
AC50 [4]: 26.6 µM (active) | AC50 [1]: 12.4 µM (active) | AC50 [2]: 12.7 µM (active) | AC50 [3]: 9.8 µM (active)

CCOP(=S)(OCC)SCS(=O)(=O)C(C)(C)C
outcome [4]: inactive | outcome [1]: inactive | outcome [2]: inactive | outcome [3]: inactive

Cc1ccccc1OP(=O)(Oc1ccccc1)Oc1ccccc1
outcome [4]: inactive | AC50 [1]: 9.82 µM (active) | outcome [2]: inactive | AC50 [3]: 31.6 µM (active)

O=C1C=CC(=O)c2ccccc21
AC50 [1]: 0.709 µM (active) | AC50 [2]: 0.125 µM (active) | AC50 [3]: 5.33 µM (active)

O=C(O)COc1cc(Cl)c(Cl)cc1Cl
outcome [4]: inactive | outcome [1]: inactive | outcome [2]: inactive | outcome [3]: inactive

CN(C)C(=S)S
AC50 [4]: 0.148 µM (active) | outcome [1]: inactive | AC50 [2]: 0.488 µM (active) | outcome [3]: inactive | AC50 [6]: 5.64 µM (active)

CCOC(=O)CCN(SN(C)C(=O)Oc1cccc2c1OC(C)(C)C2)C(C)C
AC50 [4]: 26 µM (active) | outcome [1]: inactive | AC50 [2]: 23.1 µM (active) | outcome [3]: inactive

Cc1c([N+](=O)[O-])c(C)c([N+](=O)[O-])c(C(C)(C)C)c1[N+](=O)[O-]
outcome [4]: inactive | outcome [1]: inactive | AC50 [2]: 6.82 µM (active) | outcome [3]: inactive

OCCN(CCO)CCO
outcome [4]: inactive | outcome [1]: inactive | outcome [2]: inactive | outcome [3]: inactive

CC(C)(C)c1cc([N+](=O)[O-])cc(C(C)(C)C)c1O
outcome [4]: inactive | AC50 [1]: 0.0941 µM (active) | outcome [2]: inactive | AC50 [3]: 0.215 µM (active)

CC(C)O.CC(C)O.OCCN(CCO)CCO.OCCN(CCO)CCO.[Ti]
outcome [4]: inactive | outcome [1]: inactive | outcome [2]: inactive | outcome [3]: inactive
